# PubChem BioAssay (EPA / NIEHS)
# Results filed as inconclusive are left out. Active and inactive are the calls of the source. Rule for the calls, unless noted: active = hit-call score of the fitted dose curve at least 0.9, where 1 is the maximum; inconclusive = response in the unintended direction; inactive = score below 0.9.
# Legend:
# [1] = target: Bile acid receptor (Homo sapiens) (UniProt Q96RI1); assay: ATG_IR1_CIS: Attagene CIS-FACTORIAL HepG2 Assay for human Nuclear Receptor Subfamily 1 Group H Member 4 (NR1H4), IR1 submotif (AID 2282946; active = hit-call score of the fitted dose curve at least 0.9, where 1 is the maximum; inactive = score below 0.9); settings: IR1 reporter transcription, actives raise or lower the signal
# In short: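 HepG2 cells transiently transfected with multiple cis-promoter-driven reporter units to measure endogenous transcription factor activity; 24 h exposure. Reporter mRNA read by RT-PCR, FAM labelling, HpaI digestion and capillary electrophoresis. Bidirectional fit versus DMSO.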
# [2] = target: human Peroxisome Proliferator-activated Receptor delta (PPARd), PPARD (gene 5467) (UniProt Q03181); assay: ATG_PPARd_TRANS: Attagene TRANS-FACTORIAL HepG2 Assay for human Peroxisome Proliferator-activated Receptor delta (PPARd) (AID 2283002)
# In short: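 Read-out: reporter mRNA induction, quantified by fluorescent RT-PCR products resolved by capillary electrophoresis. Human HepG2 liver cells carried transiently transfected Gal4-UAS reporter constructs with chimeric NR-Gal4 fusions. Cells were dosed for 24 h; DMSO served as baseline.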
# [3] = ATG_XTT_Cytotoxicity: Cytotoxicity Assessment in the Attagene TRANS-FACTORIAL HepG2 Assay (AID 2283584)
# In short: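 HepG2 human liver cells, transiently transfected with multiple GAL4-UAS reporter units, were dosed and read at 24 h by XTT as cell number. Loss of signal was fitted relative to DMSO negative control baseline.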
# [4] = ATG_ERE_CIS: Attagene CIS-FACTORIAL HepG2 Assay for Estrogen Response Element (ERE) (AID 2282940; active = hit-call score of the fitted dose curve at least 0.9, where 1 is the maximum; inactive = score below 0.9); settings: HepG2 ERE cis-reporter, Attagene RNA transcript; actives raise or lower the signal
# In short: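 After a 24 h chemical treatment, RNA from reporter-transfected HepG2 cells is reverse-transcribed, PCR-amplified and fluorescently labelled. Fragments separated by capillary electrophoresis give reporter signal; DMSO serves as negative control.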
# [5] = target: Nuclear receptor subfamily 1 group I member 3 (Homo sapiens) (UniProt Q14994); assay: ATG_CAR_TRANS: Attagene TRANS-FACTORIAL HepG2 Assay for human Constitutive Androstane Receptor (CAR) (AID 2282969); settings: HepG2 Attagene TRANS-FACTORIAL CAR reporter;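 note: activators raise reporter mRNA above DMSO so AC50 marks induction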
# In short: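 HepG2 cells transiently transfected with GAL4-UAS reporter units; TRANS format reads activity of exogenous chimeric NR-Gal4 protein. After 24 h dosing, reporter mRNA quantified by RT-PCR, 6-FAM labelling and capillary electrophoresis; gain of signal fitted against DMSO.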
# [6] = target: Glucocorticoid receptor (Homo sapiens) (UniProt P04150); assay: ATG_GR_TRANS: Attagene TRANS-FACTORIAL HepG2 Assay for human Glucocorticoid Receptor (GR) (AID 2282978); settings: HepG2 Attagene TRANS GR reporter, mRNA transcription;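 note: activators score as hits since higher reporter transcript over DMSO is fitted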
# In short: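 Readout is reporter transcript from a chimeric GR-Gal4 acting on GAL4-UAS in transfected human HepG2 liver cells after 24 h exposure, quantified by RT-PCR and capillary electrophoresis. Activation fitted upward against DMSO.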
# [7] = target: Oxysterols receptor LXR-alpha (Homo sapiens) (UniProt Q13133); assay: ATG_LXRa_TRANS: Attagene TRANS-FACTORIAL HepG2 Assay for human Liver X Receptor alpha (LXRa) (AID 2282980); settings: HepG2 Attagene TRANS reporter, LXRa transactivation
# In short: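 HepG2 cells were transiently transfected with multiplexed reporter units driven by chimeric LXRa–GAL4 fusion proteins, then dosed for 24 h. Reporter mRNA was quantified by RT-PCR, fluorescent labelling and capillary electrophoresis; gain of signal fitted against DMSO baseline.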
# [8] = target: Oxysterols receptor LXR-beta (Homo sapiens) (UniProt P55055); assay: ATG_LXRb_TRANS: Attagene TRANS-FACTORIAL HepG2 Assay for human Liver X Receptor beta (LXRb) (AID 2282981); settings: HepG2 Attagene TRANS GAL4-LXRb reporter, mRNA
# In short: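 HepG2 cells transiently transfected with GAL4-UAS reporter units for chimeric NR-Gal4 proteins, dosed for 24 h. Reporter transcripts measured by RT-PCR and capillary electrophoresis; gain-of-signal fitting relative to DMSO.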
# [9] = target: Hepatocyte nuclear factor 4-alpha (Homo sapiens) (UniProt P41235); assay: ATG_HNF4a_TRANS: Attagene TRANS-FACTORIAL HepG2 Assay for human Hepatocyte Nuclear Factor 4 alpha (HNF4a) (AID 2282982); settings: HepG2 HNF4a transactivation reporter, mRNA readout
# In short: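 HepG2 cells transiently transfected with HNF4a-Gal4 chimera and GAL4-UAS reporter units, dosed for 24 h. Reporter mRNA measured by RT-PCR, fluorescent primer extension and capillary electrophoresis; gain-of-signal fitted relative to DMSO.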
# [10] = TOX21_p53_BLA_p2_viability: Viability Assessment in the Tox21 HCT-116 p53 Agonism Beta-lactamase Assay, Phase 2 (AID 2283591);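 note: compound exposure lasted 16 h at 37 °C; actives lower the ATP signal meaning cytotoxicity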
# In short: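 HCT116 p53-bla cells, 4000/well, dosed after 5 h plating (217-fold dilution of DMSO stocks) and incubated 16 h at 37C. Viability taken as cellular ATP by CellTiter-Glo luminescence after 30 min RT; signal loss marks cytotoxicity.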
# [11] = target: Cellular tumor antigen p53 (Homo sapiens) (UniProt P04637); assay: TOX21_p53_BLA_p3_ratio: Tox21 HCT-116 p53 Agonism Beta-lactamase Assay, Ratio, Phase 3 (AID 2283596)
# In short: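 HCT116 p53-bla cells (4000/well) given compound in DMSO (217-fold dilution) after 5 h, incubated 16 h at 37C. CCF4-AM substrate 2 h at room temperature; 460/530 nm emission ratio, gain fitted against DMSO.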
# [12] = target: Cellular tumor antigen p53 (Homo sapiens) (UniProt P04637); assay: TOX21_p53_BLA_p4_ratio: Tox21 HCT-116 p53 Agonism Beta-lactamase Assay, Ratio, Phase 4 (AID 2283601)
# In short: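 HCT-116 p53 beta-lactamase reporter cells (4000/well) preincubated 5 h, then compound (217-fold dilution of DMSO stock) for 16 h at 37C. CCF4-AM substrate added 2 h at room temperature; 460/530 nm emission ratio fitted upward versus DMSO.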
# [13] = target: human RAR-related Orphan Receptor gamma (RORg), RORC (gene 6097) (UniProt P51449); assay: ATG_RORg_TRANS: Attagene TRANS-FACTORIAL HepG2 Assay for human RAR-related Orphan Receptor gamma (RORg) (AID 2283011)
# In short: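 Readout: reporter transcript induction (RT-PCR, fluorescent primer extension, capillary electrophoresis) after 24 h compound exposure of transiently transfected HepG2 cells carrying a RORg-Gal4 chimera and GAL4-UAS reporters; DMSO served as baseline, with increasing signal fitted.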
# [14] = target: Cellular tumor antigen p53 (Homo sapiens) (UniProt P04637); assay: TOX21_p53_BLA_p2_ratio: Tox21 HCT-116 p53 Agonism Beta-lactamase Assay, Ratio, Phase 2 (AID 2283592)
# In short: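 HCT116 cells carrying a p53-responsive beta-lactamase reporter were plated, incubated 5 h at 37C, then dosed with compounds in DMSO (217-fold dilution) for 16 h. CCF4-AM substrate was added for 2 h at room temperature; the 460/530 nm emission ratio gave gain-of-signal activity relative to DMSO.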
# [15] = ACEA_ER_AUC_viability: ACEA Biosciences xCELLigence Real-Time Cell Analysis on Estrogen Receptor Agonism for Viability (AID 2283782);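 note: continuous compound exposure with impedance area under curve over 80 h; hit means loss of impedance signal meaning reduced cell growth or viability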
# In short: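 T47D cells preconditioned in phenol red-free RPMI with charcoal-stripped FBS, then dosed with 8-point 1:4 series from 100 uM (up to 0.5% DMSO). Impedance monitored up to ~80 h; area-under-curve loss versus DMSO taken as viability.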
# [16] = TOX21_p53_BLA_p3_viability: Viability Assessment in the Tox21 HCT-116 p53 Agonism Beta-lactamase Assay, Phase 3 (AID 2283593);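 note: cells exposed to compound for 16 h before reading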
# In short: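 HCT116 cells, 4000/well, dosed 5 h after plating by pin transfer (217-fold dilution from DMSO stock) and incubated 16 h at 37C, 5% CO2. Viability read as ATP luminescence with CellTiter-Glo after 30 min at room temperature.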
# [17] = TOX21_p53_BLA_p4_viability: Viability Assessment in the Tox21 HCT-116 p53 Agonism Beta-lactamase Assay, Phase 4 (AID 2283597);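 note: hits lower the luminescence signal meaning cytotoxicity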
# In short: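 HCT116 p53-bla cells (4000/well) rested 5 h at 37C, then received compounds in DMSO (217-fold dilution) for 16 h at 37C, 5% CO2. CellTiter-Glo was added after the CCF4-AM read, and luminescence was read after 30 min at room temperature.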
# [18] = target: Cellular tumor antigen p53 (Homo sapiens) (UniProt P04637); assay: TOX21_p53_BLA_p5_ratio: Tox21 HCT-116 p53 Agonism Beta-lactamase Assay, Ratio, Phase 5 (AID 2283599)
# In short: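 HCT-116 p53-bla cells (4000/well) plated 5 h, dosed with compound (217-fold DMSO dilution) for 16 h at 37 C; CCF4-AM substrate 2 h at room temperature. Activity is the 460/530 nm emission ratio (405 nm excitation), fitted in gain-of-signal direction versus DMSO.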
# [19] = CCTE_Harrill_HTTr_CellCount_MCF7: CCTE's Cell Proliferation Assessment for the High-Throughput Transcriptomics (HTTr) Platform, Harrill Lab (AID 2284012);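 note: cells exposed to compound for six hours; intended direction is loss of nuclei count meaning fewer cells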
# In short: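 MCF7 cells exposed 6 hours to an eight-point dilution series; Hoechst-stained nuclei counted by high-content imaging. Bidirectional curve fitting against DMSO baseline.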
# [20] = target: human RAR-related Orphan Receptor beta (RORb), RORB (gene 6096) (UniProt Q92753); assay: ATG_RORb_TRANS: Attagene TRANS-FACTORIAL HepG2 Assay for human RAR-related Orphan Receptor beta (RORb) (AID 2283010)
# In short: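 HepG2 cells transiently transfected with GAL4-UAS reporter units expressing chimeric NR-Gal4 protein; reporter mRNA measured 24 h after dosing by RT-PCR, 6-FAM labelling and capillary electrophoresis. Gain-of-signal fitted relative to DMSO baseline.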
# Sequence of Oxysterols receptor LXR-alpha (Homo sapiens) (Q13133 whole entry, looked up, the tested form may be a part): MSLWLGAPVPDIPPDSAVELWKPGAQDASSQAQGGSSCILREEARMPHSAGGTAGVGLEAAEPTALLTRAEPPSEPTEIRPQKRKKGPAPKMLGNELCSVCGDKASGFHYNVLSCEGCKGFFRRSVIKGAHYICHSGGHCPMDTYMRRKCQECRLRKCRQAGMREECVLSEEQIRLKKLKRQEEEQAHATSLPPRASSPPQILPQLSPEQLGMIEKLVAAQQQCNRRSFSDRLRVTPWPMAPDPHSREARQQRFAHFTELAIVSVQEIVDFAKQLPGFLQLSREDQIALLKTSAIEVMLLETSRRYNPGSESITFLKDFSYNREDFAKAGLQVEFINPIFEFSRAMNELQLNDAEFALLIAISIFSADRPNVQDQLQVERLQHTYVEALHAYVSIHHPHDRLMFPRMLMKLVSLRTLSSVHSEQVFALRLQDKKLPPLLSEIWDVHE
# Sequence of human RAR-related Orphan Receptor gamma (RORg), RORC (gene 6097) (P51449 whole entry, looked up, the tested form may be a part): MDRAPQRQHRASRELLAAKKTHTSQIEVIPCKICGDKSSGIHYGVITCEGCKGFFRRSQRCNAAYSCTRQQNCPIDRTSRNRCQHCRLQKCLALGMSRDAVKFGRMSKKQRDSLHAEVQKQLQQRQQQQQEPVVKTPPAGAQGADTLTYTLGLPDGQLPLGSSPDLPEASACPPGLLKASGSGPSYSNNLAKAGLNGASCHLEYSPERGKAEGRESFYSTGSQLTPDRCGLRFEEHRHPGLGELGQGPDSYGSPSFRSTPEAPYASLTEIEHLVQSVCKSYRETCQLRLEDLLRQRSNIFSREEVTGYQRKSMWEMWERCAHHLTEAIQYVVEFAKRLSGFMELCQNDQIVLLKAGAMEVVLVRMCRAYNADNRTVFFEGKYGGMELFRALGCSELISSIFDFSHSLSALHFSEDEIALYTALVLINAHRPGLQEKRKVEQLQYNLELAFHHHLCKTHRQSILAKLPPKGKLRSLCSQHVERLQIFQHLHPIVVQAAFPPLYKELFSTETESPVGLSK
# Sequence of Hepatocyte nuclear factor 4-alpha (Homo sapiens) (P41235 whole entry, looked up, the tested form may be a part): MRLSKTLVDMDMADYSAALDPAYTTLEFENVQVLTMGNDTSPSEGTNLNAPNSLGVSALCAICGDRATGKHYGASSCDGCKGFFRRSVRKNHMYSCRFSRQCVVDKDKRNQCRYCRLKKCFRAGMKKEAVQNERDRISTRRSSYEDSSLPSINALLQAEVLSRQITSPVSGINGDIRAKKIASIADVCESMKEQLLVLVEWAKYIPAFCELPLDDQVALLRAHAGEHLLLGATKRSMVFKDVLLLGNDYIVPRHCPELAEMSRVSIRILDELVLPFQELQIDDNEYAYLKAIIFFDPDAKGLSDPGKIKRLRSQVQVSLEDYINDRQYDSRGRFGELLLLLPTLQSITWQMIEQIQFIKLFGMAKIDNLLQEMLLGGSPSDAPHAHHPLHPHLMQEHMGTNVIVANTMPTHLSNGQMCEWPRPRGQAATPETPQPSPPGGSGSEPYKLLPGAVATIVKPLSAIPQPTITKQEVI
# Sequence of human Peroxisome Proliferator-activated Receptor delta (PPARd), PPARD (gene 5467) (Q03181 whole entry, looked up, the tested form may be a part): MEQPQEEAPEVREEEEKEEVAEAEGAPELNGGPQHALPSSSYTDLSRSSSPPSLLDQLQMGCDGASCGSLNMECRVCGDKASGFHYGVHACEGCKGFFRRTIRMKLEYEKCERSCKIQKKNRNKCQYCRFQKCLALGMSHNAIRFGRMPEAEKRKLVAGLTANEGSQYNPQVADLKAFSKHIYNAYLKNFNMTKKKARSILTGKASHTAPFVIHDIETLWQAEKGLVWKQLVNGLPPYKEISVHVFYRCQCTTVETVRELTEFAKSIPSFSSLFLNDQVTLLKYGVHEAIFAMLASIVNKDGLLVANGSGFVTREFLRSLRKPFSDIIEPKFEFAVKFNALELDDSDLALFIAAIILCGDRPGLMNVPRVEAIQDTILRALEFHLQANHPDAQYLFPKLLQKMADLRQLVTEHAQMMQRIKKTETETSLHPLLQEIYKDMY
# Sequence of Bile acid receptor (Homo sapiens) (Q96RI1 whole entry, looked up): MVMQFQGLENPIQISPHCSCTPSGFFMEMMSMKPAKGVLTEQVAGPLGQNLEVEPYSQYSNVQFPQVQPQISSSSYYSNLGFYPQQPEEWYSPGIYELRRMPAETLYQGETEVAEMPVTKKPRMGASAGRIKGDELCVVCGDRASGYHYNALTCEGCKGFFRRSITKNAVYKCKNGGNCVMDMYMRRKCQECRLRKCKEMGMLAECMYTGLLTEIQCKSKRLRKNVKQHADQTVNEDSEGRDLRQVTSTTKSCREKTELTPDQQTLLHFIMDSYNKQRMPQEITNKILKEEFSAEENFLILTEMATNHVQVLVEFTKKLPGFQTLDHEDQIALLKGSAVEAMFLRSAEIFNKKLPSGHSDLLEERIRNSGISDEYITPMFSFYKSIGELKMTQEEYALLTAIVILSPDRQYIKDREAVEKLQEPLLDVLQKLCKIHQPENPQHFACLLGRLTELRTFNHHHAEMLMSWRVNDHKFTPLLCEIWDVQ
# Sequence of human RAR-related Orphan Receptor beta (RORb), RORB (gene 6096) (Q92753 whole entry, looked up, the tested form may be a part): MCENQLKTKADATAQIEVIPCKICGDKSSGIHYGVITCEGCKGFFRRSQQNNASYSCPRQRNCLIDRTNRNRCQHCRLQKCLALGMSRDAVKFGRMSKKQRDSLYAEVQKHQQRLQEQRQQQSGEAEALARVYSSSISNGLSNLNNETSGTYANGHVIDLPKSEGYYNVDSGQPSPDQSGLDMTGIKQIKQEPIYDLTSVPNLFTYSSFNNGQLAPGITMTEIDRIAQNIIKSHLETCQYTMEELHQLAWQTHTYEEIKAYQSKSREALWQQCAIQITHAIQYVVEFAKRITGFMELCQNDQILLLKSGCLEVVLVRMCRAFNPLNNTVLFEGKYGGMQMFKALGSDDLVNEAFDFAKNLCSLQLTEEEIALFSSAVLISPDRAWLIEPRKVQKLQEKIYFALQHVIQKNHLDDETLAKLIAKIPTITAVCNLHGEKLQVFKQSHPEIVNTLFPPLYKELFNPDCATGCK
# Sequence of Oxysterols receptor LXR-beta (Homo sapiens) (P55055 whole entry, looked up, the tested form may be a part): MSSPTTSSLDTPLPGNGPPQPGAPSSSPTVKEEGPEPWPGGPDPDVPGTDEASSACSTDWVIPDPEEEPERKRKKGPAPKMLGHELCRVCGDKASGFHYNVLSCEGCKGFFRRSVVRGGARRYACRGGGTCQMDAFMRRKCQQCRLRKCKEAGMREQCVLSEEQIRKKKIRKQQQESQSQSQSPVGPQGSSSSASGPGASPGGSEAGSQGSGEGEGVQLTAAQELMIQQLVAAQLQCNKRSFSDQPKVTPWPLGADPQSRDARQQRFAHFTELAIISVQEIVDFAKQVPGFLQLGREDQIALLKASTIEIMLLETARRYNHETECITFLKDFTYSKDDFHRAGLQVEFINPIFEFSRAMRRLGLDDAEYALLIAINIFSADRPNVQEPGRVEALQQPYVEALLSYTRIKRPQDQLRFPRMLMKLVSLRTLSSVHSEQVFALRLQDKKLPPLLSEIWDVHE
# Sequence of Glucocorticoid receptor (Homo sapiens) (P04150 whole entry, looked up, the tested form may be a part): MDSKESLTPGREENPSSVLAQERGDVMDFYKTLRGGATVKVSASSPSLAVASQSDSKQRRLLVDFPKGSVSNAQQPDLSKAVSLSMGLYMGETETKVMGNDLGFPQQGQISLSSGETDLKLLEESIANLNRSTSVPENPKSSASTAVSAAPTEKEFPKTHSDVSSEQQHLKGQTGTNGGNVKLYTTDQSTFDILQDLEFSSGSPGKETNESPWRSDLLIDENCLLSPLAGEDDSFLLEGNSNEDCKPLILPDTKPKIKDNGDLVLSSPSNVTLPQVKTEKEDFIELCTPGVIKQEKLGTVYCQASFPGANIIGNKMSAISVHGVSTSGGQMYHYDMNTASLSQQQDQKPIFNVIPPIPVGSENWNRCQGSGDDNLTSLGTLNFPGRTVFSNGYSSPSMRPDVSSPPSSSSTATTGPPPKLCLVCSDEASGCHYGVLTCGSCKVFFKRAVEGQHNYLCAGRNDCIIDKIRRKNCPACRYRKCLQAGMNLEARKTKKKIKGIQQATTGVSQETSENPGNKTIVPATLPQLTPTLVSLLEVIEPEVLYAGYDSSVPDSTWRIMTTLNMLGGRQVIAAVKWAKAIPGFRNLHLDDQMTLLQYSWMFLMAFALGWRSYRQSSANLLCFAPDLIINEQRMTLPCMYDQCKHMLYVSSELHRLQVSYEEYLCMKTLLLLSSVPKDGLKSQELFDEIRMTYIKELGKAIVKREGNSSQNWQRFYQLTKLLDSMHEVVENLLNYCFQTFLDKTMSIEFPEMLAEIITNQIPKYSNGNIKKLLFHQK
# Sequence of Nuclear receptor subfamily 1 group I member 3 (Homo sapiens) (Q14994 whole entry, looked up, the tested form may be a part): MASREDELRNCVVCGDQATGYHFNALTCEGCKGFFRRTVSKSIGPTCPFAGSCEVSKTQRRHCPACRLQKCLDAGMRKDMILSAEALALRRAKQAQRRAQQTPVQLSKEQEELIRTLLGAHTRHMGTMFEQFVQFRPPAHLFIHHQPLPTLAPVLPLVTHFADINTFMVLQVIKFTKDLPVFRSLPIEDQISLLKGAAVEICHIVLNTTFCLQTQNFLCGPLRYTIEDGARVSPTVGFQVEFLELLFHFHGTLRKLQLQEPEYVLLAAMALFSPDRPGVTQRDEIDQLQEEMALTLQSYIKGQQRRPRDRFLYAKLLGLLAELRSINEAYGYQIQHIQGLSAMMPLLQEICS
# Sequence of Cellular tumor antigen p53 (Homo sapiens) (P04637 whole entry, looked up): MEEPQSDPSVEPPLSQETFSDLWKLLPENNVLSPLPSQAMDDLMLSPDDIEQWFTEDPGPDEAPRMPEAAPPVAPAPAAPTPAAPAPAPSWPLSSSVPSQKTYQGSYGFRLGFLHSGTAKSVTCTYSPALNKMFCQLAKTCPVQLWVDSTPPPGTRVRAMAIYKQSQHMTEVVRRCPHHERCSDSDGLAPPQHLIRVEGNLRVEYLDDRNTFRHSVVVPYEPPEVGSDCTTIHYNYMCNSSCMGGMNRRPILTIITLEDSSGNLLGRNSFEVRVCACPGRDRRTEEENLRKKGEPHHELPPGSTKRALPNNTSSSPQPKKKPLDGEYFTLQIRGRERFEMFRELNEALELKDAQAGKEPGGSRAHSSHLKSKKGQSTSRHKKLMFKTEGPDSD
compound,measurement,setting,value
CC(C)C(=O)Cl,outcome,[1],inactive
same,outcome,[2],inactive
same,outcome,[3],inactive
O=P(O)(Oc1ccccc1)Oc1ccccc1,outcome,[4],inactive
same,outcome,[1],inactive
same,outcome,[5],inactive
same,outcome,[6],inactive
same,outcome,[7],inactive
same,outcome,[8],inactive
same,outcome,[9],inactive
same,outcome,[10],inactive
same,outcome,[11],inactive
same,outcome,[12],inactive
C=CCc1ccc(OC(=O)Cc2ccccc2)c(OC)c1,outcome,[5],inactive
same,outcome,[6],inactive
same,outcome,[7],inactive
same,outcome,[9],inactive
same,outcome,[2],inactive
same,outcome,[13],inactive
same,outcome,[3],inactive
same,outcome,[10],inactive
same,outcome,[14],inactive
same,outcome,[15],inactive
CCc1cccc(C)c1N(C(=O)CCl)[C@@H](C)COC,outcome,[5],inactive
same,outcome,[3],inactive
same,outcome,[10],inactive
same,outcome,[14],inactive
same,outcome,[16],inactive
same,outcome,[11],inactive
same,outcome,[17],inactive
same,outcome,[18],inactive
same,outcome,[12],inactive
same,outcome,[19],inactive
CCCCOC(=O)CCC(=O)OCCCC,outcome,[5],inactive
same,outcome,[2],inactive
same,outcome,[20],inactive
same,outcome,[13],inactive
same,outcome,[3],inactive
same,outcome,[10],inactive
same,outcome,[18],inactive
same,outcome,[12],inactive
Cc1cc(C)c(C2=C(OC(=O)CC(C)(C)C)C3(CCCC3)OC2=O)c(C)c1,outcome,[4],inactive
same,outcome,[1],inactive
same,outcome,[5],inactive
same,outcome,[9],inactive
same,outcome,[3],inactive
Cl/C=C\CCl,outcome,[6],inactive
same,outcome,[2],inactive
same,outcome,[13],inactive
same,outcome,[15],inactive
same,outcome,[19],inactive
CCCC=NO,AC50,[4],43.5 µM (active)
same,outcome,[1],inactive
same,outcome,[5],inactive
same,outcome,[6],inactive
same,outcome,[7],inactive
same,outcome,[8],inactive
same,outcome,[9],inactive
same,outcome,[20],inactive
same,outcome,[13],inactive
same,outcome,[3],inactive
same,outcome,[10],inactive
same,outcome,[14],inactive
same,outcome,[16],inactive
same,outcome,[11],inactive
same,outcome,[17],inactive
same,outcome,[15],inactive
CCOP(=O)(OCC)OCC,outcome,[5],inactive
same,outcome,[6],inactive
same,outcome,[7],inactive
same,outcome,[8],inactive
same,outcome,[2],inactive
same,outcome,[20],inactive
same,outcome,[13],inactive
same,outcome,[3],inactive
same,outcome,[10],inactive
same,outcome,[14],inactive
same,outcome,[16],inactive
same,outcome,[11],inactive
same,outcome,[17],inactive
same,outcome,[18],inactive
same,outcome,[12],inactive
